MCF10A rereplic – induces DNA re-replication in MCF 10a normal breast cells; MCF 10A DNA re-replication, Hoechst nuclear intensity, 48 h; Potency, µM (titrated, usually from 46.1 µM), without a hit: at the top dose activity, positive = re-replication, most hits filed as activators; 2.9% of 350,000 active; AID 624296; note: potency is the fitted concentration of half-maximal effect; % of control where 0% means no effect; nearly all actives have a fitted effect of over 50% in size
KCNH2 3.1 inh – KCNH2 3.1 (human) potassium channel inhibition; 0.95% of 340,000 active; activity change, % (tested at about 1.8 µM); U2OS KCNH2 3.1, thallium flux FluxOr; hits give low values;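 active = maximum activity change below -70%; inconclusive = maximum activity change from -70% to -50%; inactive = maximum activity change above -50%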;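 note: thallium influx rate constant from kinetic fluorescence after stimulation buffer; % is set by controls: 0 for no effect and ±100 for the full control effect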
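Kinetic fluorescence (2 min after stimulation buffer) measures Tl+ influx through KCNH2 3.1 expressed by viral transduction in U2OS cells; the rate constant is normalized against DMSO controls serving as positive and negative references.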
KCNH2 WT inh – blocks the wildtype human KCNH2 potassium channel | U2OS, BacMam KCNH2, thallium flux FluxOr; hits give low values | activity change, % at 1.84 µM | 0.37% of 340,000 active | AID 720551;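 active = maximum activity change below -70%; inconclusive = maximum activity change between -70% and -50%; inactive = maximum activity change above -50%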; note: % is set by controls: 0 for no effect and ±100 for the full control effect
Target sequence (Q12809 whole entry, looked up): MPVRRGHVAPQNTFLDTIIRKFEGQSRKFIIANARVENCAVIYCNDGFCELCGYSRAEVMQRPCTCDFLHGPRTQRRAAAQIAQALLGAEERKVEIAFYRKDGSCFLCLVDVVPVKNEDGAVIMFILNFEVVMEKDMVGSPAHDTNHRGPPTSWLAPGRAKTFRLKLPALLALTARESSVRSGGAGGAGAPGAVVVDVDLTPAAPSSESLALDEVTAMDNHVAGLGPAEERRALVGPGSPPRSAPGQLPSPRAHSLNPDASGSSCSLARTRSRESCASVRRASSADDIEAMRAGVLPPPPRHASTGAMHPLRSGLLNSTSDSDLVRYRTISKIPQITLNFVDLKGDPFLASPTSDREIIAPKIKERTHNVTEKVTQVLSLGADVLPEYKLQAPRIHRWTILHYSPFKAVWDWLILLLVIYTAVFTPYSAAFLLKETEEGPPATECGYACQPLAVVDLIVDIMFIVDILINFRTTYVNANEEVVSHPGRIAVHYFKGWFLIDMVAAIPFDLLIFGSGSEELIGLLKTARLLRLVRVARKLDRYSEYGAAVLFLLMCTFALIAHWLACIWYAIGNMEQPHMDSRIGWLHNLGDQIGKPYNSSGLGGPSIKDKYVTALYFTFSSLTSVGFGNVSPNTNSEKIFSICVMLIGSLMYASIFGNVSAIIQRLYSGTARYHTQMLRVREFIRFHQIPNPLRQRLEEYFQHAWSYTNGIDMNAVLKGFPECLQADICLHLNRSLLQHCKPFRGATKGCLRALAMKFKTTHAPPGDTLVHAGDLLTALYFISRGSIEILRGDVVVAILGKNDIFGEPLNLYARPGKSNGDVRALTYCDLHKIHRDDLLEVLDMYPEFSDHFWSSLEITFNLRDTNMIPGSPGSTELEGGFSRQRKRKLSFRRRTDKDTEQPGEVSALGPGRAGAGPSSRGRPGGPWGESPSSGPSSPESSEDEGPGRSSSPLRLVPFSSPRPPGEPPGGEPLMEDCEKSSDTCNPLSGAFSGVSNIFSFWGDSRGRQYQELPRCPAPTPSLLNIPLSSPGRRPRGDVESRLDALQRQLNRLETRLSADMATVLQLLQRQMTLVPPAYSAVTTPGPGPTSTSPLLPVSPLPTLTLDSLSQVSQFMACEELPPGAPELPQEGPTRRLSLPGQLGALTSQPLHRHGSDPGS
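U2OS cells transduced with wild-type KCNH2 virus are loaded with FluxOr dye for 45 min, and thallium flux is measured in kinetic reads before and after stimulation buffer. Rate constants are normalized to DMSO controls.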
SW480 rerep – inducers of DNA re-replication in SW480 colon cancer cells. 1.8% of 340,000 active. SW480 DNA re-replication, Hoechst DNA content imaging, 48 h. AID 624297. Potency, µM (titrated, usually from 46.1 µM), inactives show at the highest dose re-replication activation, most hits filed as activators; note: potency is the fitted concentration of half-maximal effect; % of control where 0% means no effect; nearly all actives have a fitted effect of over 55% in size
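250 cells/well; 23 nL cpd via pin tool; 48 hr, 37 C, 5% CO2; Hoechst 40 min; imager read of total nuclear intensity, ex 405/em 500-530 nm.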
KB-3-1 cytotox – kills parental KB-3-1 adenocarcinoma cells | KB-3-1 viability, CellTiter-Glo ATP luminescence, 72 h | Potency, µM (titrated, usually from 46.1 µM), most hits filed as cytotoxic | 1.4% of 400,000 active; note: potency is the fitted concentration of half-maximal effect; % is set by controls: 0 for no effect and ±100 for the full control effect; nearly all actives have a fitted effect of over 60% in size
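Here the drug-naive KB-3-1 line serves as comparator for MDR sub-line selectivity; cells received compound titrations, 72 h at 37 °C, then CellTiter-Glo readout.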
KB-V1 cytotox – kills drug-selected multidrug resistant KB-V1 cells | KB-V1 MDR cells viability, CellTiter-Glo, 72 h | Potency, µM (top dose mostly 46.1 µM), usual class: cytotoxic | 3.4% of 400,000 active | AID 1347076; note: potency is the fitted concentration of half-maximal effect; % is set by controls: 0 for no effect and ±100 for the full control effect; nearly all actives have a fitted effect of over 60% in size
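KB-V1 cells (P-gp-expressing MDR subline of KB-3-1) in phenol-red-free DMEM with 10% FBS were exposed to library compounds over a concentration series for 72 h at 37 degrees C. Viability read by CellTiter-Glo luminescence; concentration-effect curves fitted after normalization.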
Numbers without * were called inactive; [ ] = remark or other dose. In the library only some 7.6% were active in any assay of this set; here they are far more common. Unless noted, calls come from the whole dose curve; as a rule, active = well fitted curve in the direction sought with a large enough effect; inconclusive = small, poorly fitted or top-dose-only effect, or another doubt; inactive = no such curve, though single readings can be large; an effect the other way counts as inactive or inconclusive.

For O=C(NCCCn1ccnc1)c1cn(-c2ccccc2)nc1-c1ccccc1 the results were MCF10A rereplic -13.3%, KCNH2 3.1 inh -14.4, KCNH2 WT inh 25.3, SW480 rerep 2.3%, KB-3-1 cytotox inactive and KB-V1 cytotox inactive.
Screening COCCCn1c(C(=O)NCCN2CCOCC2)cc2c(=O)n3ccccc3nc21 returned MCF10A rereplic 14.2%, KCNH2 3.1 inh 3.5, KCNH2 WT inh 1.9, SW480 rerep -6.2%, KB-3-1 cytotox inactive and KB-V1 cytotox inactive.
Screening C[C@@H]1CCCCO[C@H](CN(C)C(=O)Nc2ccccc2)[C@@H](C)CN([C@H](C)CO)C(=O)c2cc(NS(=O)(=O)c3cn(C)cn3)ccc2O1 returned KCNH2 3.1 inh -11.3, KCNH2 WT inh -5.5, KB-3-1 cytotox inactive and KB-V1 cytotox inactive.
Cc1cc(C(=O)NC2CCCc3c2cnn3-c2cccc(C)c2C)no1 (stereo unspecified) was read as MCF10A rereplic 24.1%, KCNH2 3.1 inh -6.8, KCNH2 WT inh 1.5, SW480 rerep -0.1%, KB-3-1 cytotox 1.84µM* and KB-V1 cytotox inconclusive.
Screening C=CC(=O)N1C/C(=C/c2ccc(Cl)cc2)C(=O)/C(=C\c2ccc(Cl)cc2)C1 returned MCF10A rereplic inconclusive, KCNH2 3.1 inh -24.3, KCNH2 WT inh 15.6, SW480 rerep 1.46µM*, KB-3-1 cytotox inconclusive and KB-V1 cytotox inactive.
Cc1cccc(C)c1OCCNC(=O)c1ccc2ccccc2n1 was read as MCF10A rereplic inconclusive, KCNH2 3.1 inh -88.9*, KCNH2 WT inh -3.5, SW480 rerep -1.3%, KB-3-1 cytotox inactive and KB-V1 cytotox inactive.
Screening CCOc1ccc(CCNC(=O)Cn2ccc3ccccc3c2=O)cc1OCC returned MCF10A rereplic -2.9%, KCNH2 3.1 inh -9.0, KCNH2 WT inh 9.1, SW480 rerep -3.0%, KB-3-1 cytotox inactive and KB-V1 cytotox inconclusive.
For O=C(Nc1ccccc1N1CCN(C(=O)c2ccc(Cl)cc2)CC1)c1cc(Br)ccc1Cl the results were MCF10A rereplic 153.0%[0.0737 µM], KCNH2 3.1 inh -101.4*, KCNH2 WT inh -121.2*, SW480 rerep inconclusive, KB-3-1 cytotox inactive and KB-V1 cytotox inactive.
For COc1ccccc1NC(=O)c1cc(=O)c2ccc(C)c(C)c2o1 the results were KB-3-1 cytotox inactive and KB-V1 cytotox inactive.
Screening CC(=O)N1/C(=C/c2ccc(N(C)C)cc2)C(=O)c2ccccc21 returned MCF10A rereplic inconclusive, KCNH2 3.1 inh 1.4, KCNH2 WT inh -1.2, SW480 rerep 2.06µM*, KB-3-1 cytotox inconclusive and KB-V1 cytotox inactive.
For Cc1oc(-c2ccc3c(c2)OCCO3)cc1C(=O)O the results were MCF10A rereplic 14.3%, KCNH2 3.1 inh 2.7, KCNH2 WT inh 0.2, SW480 rerep -5.9%, KB-3-1 cytotox inconclusive and KB-V1 cytotox 14.6µM*.
Screening O=C(N/N=C/c1ccc(N2CCOCC2)o1)c1cccc(C(F)(F)F)c1 returned MCF10A rereplic 20.6µM*, KCNH2 3.1 inh 6.9, KCNH2 WT inh -13.8, SW480 rerep inconclusive, KB-3-1 cytotox inactive and KB-V1 cytotox inactive.
Screening Cc1c(-c2ccc(Cl)cc2)oc(=O)c2c(N)n(-c3ccccc3)nc12 returned MCF10A rereplic inconclusive, KCNH2 3.1 inh -3.6, KCNH2 WT inh 0.1, SW480 rerep -0.2%, KB-3-1 cytotox inconclusive and KB-V1 cytotox 20.6µM*.
For COc1ccc(CSc2n[nH]c(=O)[nH]c2=O)cc1 the results were KCNH2 3.1 inh -1.4, KCNH2 WT inh 1.0, KB-3-1 cytotox inactive and KB-V1 cytotox inactive.
For Cc1onc(-c2ccccc2)c1C(=O)OCCOc1ccccc1F the results were MCF10A rereplic 15.4%, KCNH2 3.1 inh 2.5, KCNH2 WT inh -12.9, SW480 rerep 9.0%, KB-3-1 cytotox inactive and KB-V1 cytotox inconclusive.
`COc1ccc(-c2cc3nc(NCc4ccc(C)cc4C)n(C)c(=O)c3s2)cc1OC` gave KB-3-1 cytotox 14.6µM* and KB-V1 cytotox 2.59µM*.
Screening Cc1ccc2c(C(=O)CNc3nccs3)c[nH]c2c1 returned KB-3-1 cytotox inactive and KB-V1 cytotox inconclusive.
Cc1ccc(C(=O)Nc2c(-c3cccs3)nc3cc(C)ccn23)cc1 was read as MCF10A rereplic 0.1%, KCNH2 3.1 inh -2.1, KCNH2 WT inh -9.0, SW480 rerep -3.8%, KB-3-1 cytotox inactive and KB-V1 cytotox inactive.
Screening Cc1cccc(NC(=O)C2Cc3ccccc3O/C2=N\O)c1 (stereo unspecified) returned MCF10A rereplic 6.2%, KCNH2 3.1 inh -1.1, KCNH2 WT inh -7.9, SW480 rerep -6.8%, KB-3-1 cytotox inactive and KB-V1 cytotox inactive.
Screening CCC(C)NC(=O)CN1c2cccc3cccc(c23)S1(=O)=O (stereo unspecified) returned MCF10A rereplic -15.3%, KCNH2 3.1 inh 4.0, KCNH2 WT inh 12.3, SW480 rerep -24.0%, KB-3-1 cytotox inactive and KB-V1 cytotox inactive.
`Cc1ccc(C(=O)N2CCN(c3ccc(NC(=O)c4ccc5c(c4)OCCO5)cc3)CC2)cc1` gave MCF10A rereplic 17.3%, KCNH2 3.1 inh -93.0*, KCNH2 WT inh -19.6, SW480 rerep -0.1%, KB-3-1 cytotox inconclusive and KB-V1 cytotox inconclusive.
`O=C(NC1CCCCC1)c1cc(S(=O)(=O)N2CCCCC2)ccc1N1CCOCC1` gave MCF10A rereplic 5.8%, KCNH2 3.1 inh 6.8, KCNH2 WT inh 2.8, SW480 rerep 2.5%, KB-3-1 cytotox inactive and KB-V1 cytotox inactive.
`COc1ccc(NC(=O)CSc2nc3ccc(Nc4nc(N5CCOCC5)nc(N5CCOCC5)n4)cc3s2)cc1` gave MCF10A rereplic 2.06µM*, KCNH2 3.1 inh -23.4, KCNH2 WT inh -1.8, SW480 rerep 13.0%, KB-3-1 cytotox inactive and KB-V1 cytotox inactive.
`CCOC(=O)C(=O)c1csc(NC(=O)CCSc2ccc(C)cc2)n1` gave MCF10A rereplic 0.581µM*, KCNH2 3.1 inh -34.8, KCNH2 WT inh -21.2, SW480 rerep 3.0%, KB-3-1 cytotox inactive and KB-V1 cytotox inactive.
Screening CCc1c(C)nc2[nH]nc(-c3ccccc3C)n2c1=O returned MCF10A rereplic -8.4%, KCNH2 3.1 inh -192.7*, KCNH2 WT inh -0.5, SW480 rerep -2.8%, KB-3-1 cytotox inactive and KB-V1 cytotox inactive.
Screening CN1C(=O)C(O)(CC(=O)c2ccccn2)c2cc(Br)ccc21 (stereo unspecified) returned MCF10A rereplic inconclusive, KCNH2 3.1 inh 6.8, KCNH2 WT inh -3.0, SW480 rerep inconclusive, KB-3-1 cytotox inconclusive and KB-V1 cytotox 7.31µM*.

Screens (PubChem BioAssay)
